In PubChem BioAssay (NCI):
The panel holds about 83,000 compounds, 20% with a hit somewhere; the sample as a whole holds those more often.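 The test compound was applied at a single concentration to cells in 96-well plates for 48 hours, and percent growth was recorded.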 Calls of active or inactive are those of the source. Rule for the calls: active = growth percent below 10; inactive = the rest.

Columns and labels:
Assay in all cases: NCI-60 one-dose screen, 48 h (100 = growth as untreated, 0 = no growth, -100 = all killed)
Settings in all cases: 10 µM unless noted
DU-145 prostate = system: DU-145 prostate
K-562 leukemia = system: K-562 leukemia
MALME-3M melanoma = system: MALME-3M melanoma
MDA-MB-231 breast = system: MDA-MB-231 breast
RXF 393 renal = system: RXF 393 renal
SF-268 CNS = system: SF-268 CNS
SF-295 CNS = system: SF-295 CNS
SF-539 CNS = system: SF-539 CNS
UACC-257 melanoma = system: UACC-257 melanoma
M14 melanoma = system: M14 melanoma
HCT-15 colon = system: HCT-15 colon
HT29 colon = system: HT29 colon
SNB-75 CNS = system: SNB-75 CNS
SNB-19 CNS = system: SNB-19 CNS
U251 CNS = system: U251 CNS
PC-3 prostate = system: PC-3 prostate
SK-MEL-5 melanoma = system: SK-MEL-5 melanoma
UACC-62 melanoma = system: UACC-62 melanoma
LOX IMVI melanoma = system: LOX IMVI melanoma
SK-MEL-28 melanoma = system: SK-MEL-28 melanoma

Measured: growth

COc1ccc(/C=N/Nc2cc(=O)[nH]c3ccc(Cl)cc23)cc1
active: HT29 colon 3.92%
inactive: DU-145 prostate 64.7% | K-562 leukemia 20.9% | MALME-3M melanoma 46% | MDA-MB-231 breast 71.3% | RXF 393 renal 85.6% | SF-268 CNS 58.9% | SF-295 CNS 72.6% | SF-539 CNS 97.2% | UACC-257 melanoma 81.7% | M14 melanoma 54.8% | HCT-15 colon 39.5% | SNB-75 CNS 99% | SNB-19 CNS 85.8% | U251 CNS 28.9% | PC-3 prostate 59.1% | SK-MEL-5 melanoma 38.2% | UACC-62 melanoma 77.3% | LOX IMVI melanoma 37.2% | SK-MEL-28 melanoma 87.2%

COc1cc(C2CC(c3ccc(N(C)C)cc3)=NN2C(C)=O)cc(OC)c1OC (stereo not given)
inactive: K-562 leukemia 17.6% | MALME-3M melanoma 37.9% | MDA-MB-231 breast 56.3% | SF-268 CNS 35% | SF-295 CNS 12.1% | UACC-257 melanoma 56.5% | M14 melanoma 19.4% | HCT-15 colon 24.6% | SNB-19 CNS 39.3% | U251 CNS 29.3% | PC-3 prostate 29.4% | UACC-62 melanoma 26.9% | LOX IMVI melanoma 37.6% | SK-MEL-28 melanoma 52.2%
active: DU-145 prostate 2.14% | RXF 393 renal -17.7% | SF-539 CNS -21.4% | HT29 colon 9.83% | SNB-75 CNS -23.6% | SK-MEL-5 melanoma 9%

COc1cccc2nc3n(c12)C(c1c(F)cccc1F)SC3 (stereo not given)
inactive: DU-145 prostate 128% | K-562 leukemia 84.6% | MALME-3M melanoma 101% | MDA-MB-231 breast 93.2% | RXF 393 renal 105% | SF-268 CNS 108% | SF-295 CNS 99.9% | SF-539 CNS 95.7% | UACC-257 melanoma 100% | M14 melanoma 111% | HCT-15 colon 101% | HT29 colon 100% | SNB-75 CNS 96% | SNB-19 CNS 101% | U251 CNS 92.5% | PC-3 prostate 80.6% | SK-MEL-5 melanoma 86% | UACC-62 melanoma 77.5% | LOX IMVI melanoma 93.1% | SK-MEL-28 melanoma 112%

FC(F)(F)c1cc(Nc2ccc3c(OCCCN4CCOCC4)cccc3n2)ccc1Cl
active: K-562 leukemia -31.6% | SF-295 CNS 0.167% | HCT-15 colon -39.8% | HT29 colon -22.7% | U251 CNS 9.5% | LOX IMVI melanoma -37.6%
inactive: DU-145 prostate 55.9% | MALME-3M melanoma 54.3% | MDA-MB-231 breast 10.1% | RXF 393 renal 23.9% | SF-268 CNS 54.6% | SF-539 CNS 36.2% | UACC-257 melanoma 96.6% | M14 melanoma 40.4% | SNB-75 CNS 40.8% | SNB-19 CNS 35.9% | PC-3 prostate 33.5% | SK-MEL-5 melanoma 69.5% | UACC-62 melanoma 55.3% | SK-MEL-28 melanoma 41.9%

O=C(/C=C/c1sc(Cl)nc1Cl)c1ccccc1
inactive: DU-145 prostate 99.1% | K-562 leukemia 10.8% | MALME-3M melanoma 95.7% | MDA-MB-231 breast 98.7% | RXF 393 renal 99.7% | SF-268 CNS 104% | SF-295 CNS 102% | SF-539 CNS 72.3% | UACC-257 melanoma 94.9% | M14 melanoma 79.8% | HCT-15 colon 30.4% | HT29 colon 88.6% | SNB-75 CNS 86.5% | SNB-19 CNS 96% | U251 CNS 69.9% | PC-3 prostate 84.8% | SK-MEL-5 melanoma 102% | UACC-62 melanoma 93.5% | SK-MEL-28 melanoma 95.4%
active: LOX IMVI melanoma 3.61%

CCCCCCNC(=O)Oc1ccc(/C(=C(\C)c2ccc(Cl)cc2)c2ccc(OCCCN(C)C)cc2)cc1
inactive: DU-145 prostate 84.9% | MALME-3M melanoma 68.6% | MDA-MB-231 breast 79.2% | RXF 393 renal 80.1% | SF-268 CNS 77% | SF-295 CNS 97.5% | SF-539 CNS 87.9% | UACC-257 melanoma 60% | M14 melanoma 76.7% | SNB-75 CNS 79.1% | SNB-19 CNS 79.8% | U251 CNS 42% | PC-3 prostate 79.6% | SK-MEL-5 melanoma 86.2% | UACC-62 melanoma 96.9% | LOX IMVI melanoma 39.5% | SK-MEL-28 melanoma 97.2%
active: K-562 leukemia -28.4% | HCT-15 colon 8.75% | HT29 colon 0.63%

COc1ccc(S(=O)(=O)n2c3ccccc3n3ncc(-c4nnc(C)o4)c23)cc1
inactive: DU-145 prostate 22.8% | K-562 leukemia 15.4% | MALME-3M melanoma 66.9% | MDA-MB-231 breast 30.1% | SF-268 CNS 53% | UACC-257 melanoma 84.1% | M14 melanoma 15.4% | HCT-15 colon 20.3% | HT29 colon 11.2% | SNB-75 CNS 14.1% | SNB-19 CNS 23% | U251 CNS 31.6% | PC-3 prostate 36.5% | SK-MEL-5 melanoma 21.3% | UACC-62 melanoma 27.3% | LOX IMVI melanoma 36.8% | SK-MEL-28 melanoma 65.3%
active: RXF 393 renal -22.2% | SF-295 CNS 6.74% | SF-539 CNS -1.67%

COc1ccc(OC)c(/C=C/c2nnc(Nc3ccccc3)o2)c1
inactive: DU-145 prostate 93.3% | K-562 leukemia 83.2% | MALME-3M melanoma 116% | MDA-MB-231 breast 95% | RXF 393 renal 93.6% | SF-268 CNS 98.5% | SF-295 CNS 91.1% | SF-539 CNS 103% | UACC-257 melanoma 117% | M14 melanoma 110% | HCT-15 colon 90.5% | HT29 colon 93.6% | SNB-75 CNS 82.1% | SNB-19 CNS 96.9% | U251 CNS 98% | PC-3 prostate 93.8% | SK-MEL-5 melanoma 90% | UACC-62 melanoma 92.1% | LOX IMVI melanoma 99.5% | SK-MEL-28 melanoma 108%

CCCCCCN(CCCCCC)c1ccc(/C=C2/SC(=O)NC2=O)c(C)c1
inactive: DU-145 prostate 102% | K-562 leukemia 65.2% | MALME-3M melanoma 72.9% | MDA-MB-231 breast 111% | RXF 393 renal 101% | SF-268 CNS 89.5% | SF-295 CNS 65.6% | SF-539 CNS 117% | UACC-257 melanoma 103% | M14 melanoma 90.1% | HCT-15 colon 75.7% | HT29 colon 79.6% | SNB-75 CNS 78.8% | SNB-19 CNS 96% | U251 CNS 75.5% | PC-3 prostate 69.8% | SK-MEL-5 melanoma 82.1% | UACC-62 melanoma 73.1% | LOX IMVI melanoma 86.5% | SK-MEL-28 melanoma 93.8%

O=S(=O)(NCCCNc1cc(-c2c(-c3cccc(O)c3)nc3sccn23)ccn1)c1cccc2ccccc12
inactive: DU-145 prostate 42.4% | K-562 leukemia 21.3% | MALME-3M melanoma 48.4% | MDA-MB-231 breast 72.2% | RXF 393 renal 41.1% | SF-268 CNS 41.5% | SF-295 CNS 34.3% | SF-539 CNS 72.2% | UACC-257 melanoma 61.2% | M14 melanoma 45.4% | HCT-15 colon 24.4% | HT29 colon 36.1% | SNB-19 CNS 66.5% | U251 CNS 46.2% | PC-3 prostate 30.4% | SK-MEL-5 melanoma 37.3% | UACC-62 melanoma 39% | LOX IMVI melanoma 33% | SK-MEL-28 melanoma 67.3%
active: SNB-75 CNS 4.78%

O=C(N/N=C/c1c(Cl)cccc1Cl)c1ccc(C(F)(F)F)nc1Nc1cccc(C(F)(F)F)c1
active: K-562 leukemia -7.07% | MALME-3M melanoma 5.8% | SF-268 CNS -2.71% | SF-539 CNS 1.63% | UACC-257 melanoma 7.6% | HCT-15 colon -13.5% | U251 CNS 2.92% | PC-3 prostate 7.85% | SK-MEL-5 melanoma 7.65% | UACC-62 melanoma -3.04% | LOX IMVI melanoma 3.01%
inactive: DU-145 prostate 11.4% | MDA-MB-231 breast 11.3% | RXF 393 renal 40.8% | SF-295 CNS 13.7% | M14 melanoma 23.6% | HT29 colon 15.6% | SNB-75 CNS 48.8% | SNB-19 CNS 19.6% | SK-MEL-28 melanoma 36.6%

Cc1cc(-c2cc(C)c(N)cc2C)c(C)cc1N
inactive: DU-145 prostate 121% | K-562 leukemia 54.7% | MALME-3M melanoma 84.2% | MDA-MB-231 breast 82.8% | RXF 393 renal 111% | SF-268 CNS 95.9% | SF-295 CNS 84.1% | SF-539 CNS 97.5% | UACC-257 melanoma 90.5% | M14 melanoma 65.6% | HCT-15 colon 73% | HT29 colon 99% | SNB-75 CNS 101% | SNB-19 CNS 85.2% | U251 CNS 71.8% | PC-3 prostate 80.5% | SK-MEL-5 melanoma 81.6% | UACC-62 melanoma 75.8% | LOX IMVI melanoma 75.6% | SK-MEL-28 melanoma 89.3%

O=c1c2cccc(F)c2sc2c(NCCCNCCO)nc3ccccc3c12
active: K-562 leukemia -20% | MDA-MB-231 breast 5.79% | M14 melanoma -58.5% | HT29 colon -39.8% | LOX IMVI melanoma -86.6%
inactive: DU-145 prostate 23.7% | MALME-3M melanoma 74% | RXF 393 renal 50.8% | SF-268 CNS 41.9% | SF-295 CNS 63.7% | SF-539 CNS 41.1% | UACC-257 melanoma 85.6% | HCT-15 colon 11.4% | SNB-75 CNS 45.5% | SNB-19 CNS 44.1% | U251 CNS 38.8% | PC-3 prostate 38.3% | SK-MEL-5 melanoma 71.7% | UACC-62 melanoma 59.8% | SK-MEL-28 melanoma 64.2%

COc1ccc(C(=O)N=Nc2c(O)n(C)c3ccccc23)cc1
inactive: DU-145 prostate 108% | K-562 leukemia 89.3% | MALME-3M melanoma 103% | MDA-MB-231 breast 85.2% | RXF 393 renal 100% | SF-268 CNS 95.8% | SF-295 CNS 101% | SF-539 CNS 89.8% | UACC-257 melanoma 106% | M14 melanoma 101% | HCT-15 colon 91.6% | HT29 colon 103% | SNB-75 CNS 91.6% | SNB-19 CNS 87.3% | U251 CNS 98.5% | PC-3 prostate 90.9% | SK-MEL-5 melanoma 89.1% | UACC-62 melanoma 90.6% | LOX IMVI melanoma 81.8% | SK-MEL-28 melanoma 107%

COc1cc(C(=O)N/N=C/c2cc3cc(OCc4ccccc4)ccc3nc2OC)cc(OC)c1OC
inactive: DU-145 prostate 102% | K-562 leukemia 74.6% | MALME-3M melanoma 110% | MDA-MB-231 breast 94.7% | RXF 393 renal 79.6% | SF-268 CNS 79.7% | SF-295 CNS 98.4% | SF-539 CNS 85.8% | UACC-257 melanoma 79.2% | M14 melanoma 83.4% | HCT-15 colon 80.3% | HT29 colon 82.9% | SNB-75 CNS 77.7% | SNB-19 CNS 90.3% | U251 CNS 84.8% | PC-3 prostate 68.1% | SK-MEL-5 melanoma 63.7% | UACC-62 melanoma 84.3% | LOX IMVI melanoma 81.9% | SK-MEL-28 melanoma 100%
